# Test results from PubChem BioAssay AID1347416 (National Center for Advancing Translational Sciences (NCATS), 2020).
# Hit rate of the full screen: of about 4,100 compounds, about 1,600 (39%) were called active. Not shown: some 25% with an inconclusive outcome. Calls come from the whole dose curve; as a rule, active = well fitted inhibition curve with a large enough effect; inconclusive = small, poorly fitted or top-dose-only effect; inactive = no such curve, though single readings can be large or run the other way. Some of the results follow.
# Assay: qHTS Validation assay for Inhibitors of Plasmodium falciparum Dd2 growth in vitro; note: nearly all actives have a fitted effect of over 70% in size
# Conditions: P. falciparum Dd2 in RBCs, SYBR Green growth, 72 h; series mostly up to 28.7 µM; activity change, negative = inhibition: at the top concentration
# How it was run: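 P. falciparum Dd2-infected red blood cells (2.5% hematocrit, 0.3% parasitemia) grown 72 h at 37 °C under 5% O2 with compounds in a titration, 29 uM to 0.5 nM final. Growth read as SYBR Green-1 fluorescence after ~16 h lysis; artesunate 300 nM as positive control.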
# % is set by controls: 0 for no effect and ±100 for the full control effect; potency is the fitted concentration of half-maximal effect.
Compound,Potency,"activity change, negative = inhibition"
COc1cccc(-c2cc(C(=O)NCC34CCC=C3N(C)C(=O)CC4)[nH]n2)c1 (configuration not stated),–,-26.8% (inactive)
CCn1cc(-c2ccncc2)cc1C(=O)NCc1cccc(OC)c1,–,-24.5% (inactive)
Cc1ccc(C(=O)Nc2ccc(OCc3cc(=O)n4c(C)csc4n3)cc2)cc1,–,-7.09% (inactive)
COc1ccc(-n2nc(C(=O)NCC(=O)N3CCN(c4ccccc4OC)CC3)c3ccccc3c2=O)cc1OC,6.68 µM (active),–
c1ccc(Nc2nc(NCc3ccco3)c3ccccc3n2)cc1,1.68 µM (active),–
CN1C[C@@H](NC(=O)CC(C)(C)C)C[C@H]1c1nc(-c2ccc(OC(F)(F)F)cc2)no1,–,0% [at 43.1 µM] (inactive)
CCOC(=O)CCCOc1cccn2c(=O)c(-c3cc(C)n(-c4ccc(Cl)cc4)n3)c(C)nc12,10.6 µM (active),–
CCOc1ccccc1NC(=O)N1CCC([C@@H]2[C@H](OC)C(=O)N2C(C)C)CC1,–,20.9% (inactive)
Cc1ccccc1C(=O)N1CCCCC12Cc1ccccc1NC2=O (configuration not stated),–,40.8% [at 43.1 µM] (inactive)
COCCn1cnc2ccc(Nc3ccc(C(F)(F)F)cc3)nc2c1=O,–,9.07% [at 43.1 µM] (inactive)
CCOc1ccc(NC(=O)c2ccc3c(c2)N(C)C2CCCN2C3=O)cc1 (configuration not stated),–,0% (inactive)
CCCc1noc(-c2ccn3c(CNC(=O)c4ccc5ccccc5n4)nnc3c2)n1,–,-9.45% (inactive)
Cc1ccc(Cl)cc1NC(=O)c1nnn(Cc2ccccc2)c1N,–,15% (inactive)
CC(C)CN1C(=O)CO[C@H](c2ccc(NC(=O)C3CCCC3)cc2)[C@H]1CO,–,36.8% [at 43.1 µM] (inactive)
CCCCN(C(=O)c1ccco1)c1nnc(-c2cc(OC)c(OC)c(OC)c2)s1,2.99 µM (active),–
N#Cc1ccc(C23CC4CC(CC(C4)C2)C3)[nH]c1=O,–,23.7% (inactive)
Cc1ccoc1C(=O)N1C[C@@H](COCC2CC2)[C@H](c2ccncc2)C1,–,0% (inactive)
Cc1cc(N2CCN(C)CC2)nc2ccc(NC(=O)c3ccc(Br)o3)cc12,6.68 µM (active),–
Cc1ccc2[nH]c(C(=O)Nc3ccc(F)cc3)cc2c1,–,33.2% (inactive)
COc1cccc(Nc2ccc3c(n2)C(C)(C(=O)NCC2CC2)CN(C)C3)c1 (configuration not stated),12.2 µM (active),–
Cc1ccc(-c2nn(-c3ccccc3)c3[nH]c(=O)c(CNCc4ccccc4)cc23)cc1,0.422 µM (active),–
COc1ccc(C(=O)N2CCC3(CC2)CC(O)CCO3)c(OC)c1 (configuration not stated),–,-13.5% (inactive)
CCCc1cc(=O)oc2cc(C)cc(OCC(=O)Nc3ccccn3)c12,2.11 µM (active),–
NC(=O)C1CCN(CC(=O)Nc2cccc(C(=O)Nc3cccc(C(F)(F)F)c3)c2)CC1,6.68 µM (active),–
Cc1cc(Nc2nc3ccccc3nc2Cl)n(-c2ccccc2C)n1,0.842 µM (active),–

Compound,Potency,"activity change, negative = inhibition"
CCc1cccc2c(C(CC(=O)N3CCC(C)CC3)c3cccc(C)c3)c[nH]c12 (configuration not stated),4.73 µM (active),–
CCCNc1ccc(-c2nc(-c3ccncc3)no2)cc1[N+](=O)[O-],–,8.71% (inactive)
O=C(c1ccc2c(c1)N(Cc1ccc(Cl)cc1)C(=O)c1ccccc1S2(=O)=O)N1CCCC1,–,-8.99% (inactive)
O=C1CCCCN1Cc1nc(C2CCOC2)no1 (configuration not stated),–,38.8% (inactive)
O=C(O)CC1(CC(=O)N2CCN3C(=O)N(Cc4ccccc4)C(=O)[C@H]3C2)CCCC1,–,-25.2% [at 43.1 µM] (inactive)
CCCN(CC1CCOC1)C(=O)c1ccc(F)c(Cl)c1 (configuration not stated),–,4.66% (inactive)
CCCN(CCC)CCNC(=O)c1cc2c(-c3ccc(Cl)cc3)nn(C)c2s1,0.596 µM (active),–
COc1cccc(Nc2ccc3c(n2)C(C)(C(=O)NC2CCN(C)CC2)CN(C)C3)c1 (configuration not stated),17.2 µM (active),–
O=C(O)/C=C/c1cccc(NC(=O)c2ccc(Cl)cc2)c1,–,26.1% (inactive)
O=c1cc(CSc2ccc(Cl)cc2)nc(-c2ccccn2)[nH]1,5.96 µM (active),–
Cc1noc(C)c1-c1cc2cc(CN(C)C)oc2c(NCCOc2ccccc2)n1,15.3 µM (active),–
COCC(C)n1c(C)cc(C(=O)CSc2nnc(Nc3ccccc3F)s2)c1C (configuration not stated),2.99 µM (active),–
CCN(CC)C(=O)Cn1c(=O)n(-c2ccc(Cl)cc2)c(=O)c2c3c(sc21)CCCCC3,–,18.7% (inactive)
O=c1[nH]c(N2CCOCC2)nc2c1CCN(Cc1cccc(C(F)(F)F)c1)CC2,–,-22.4% (inactive)
Cc1ccc(NC(=O)Cn2cccc2-c2nc(-c3ccccc3)no2)c(C)c1,–,17.6% (inactive)
CCOC(=O)C1=C(C)NC(=S)N(C(C)=O)C1c1ccc(Cl)cc1 (configuration not stated),–,-15% (inactive)
CC1CCN(C(=O)C[C@@H]2c3nc(NC(=O)c4cccc(F)c4)sc3C[C@@H]3[C@](C)(CO)[C@H](O)CC[C@]32C)CC1,10.6 µM (active),–
CN1C(=O)COC[C@@H]1[C@H](O)c1ccc(NC(=O)c2ccccc2)cc1,–,35% [at 43.1 µM] (inactive)
CC(C)n1nc(OC(C)(C)C(=O)NCC2CCOCC2)c2cc(CN3CCOCC3)ccc21,–,5.77% (inactive)
O=C1Nc2ccc(-c3ccccc3F)cc2C(=O)N2CCN(C(=O)c3ccccc3)C[C@H]12,–,-15.2% [at 43.1 µM] (inactive)
Cc1c(C(=O)N2CCN(c3ccccn3)CC2)oc2ccccc12,–,24.9% (inactive)
CC(C)CNC(=O)CN1CN(c2ccccc2)C2(CCN(C(=O)NC3CCCCC3)CC2)C1=O,15 µM (active),–
c1cnc(N2CCOCC2)c(OC2CCNC2)n1 (configuration not stated),7.5 µM (active),–
Cc1nn(CCCC(=O)Nc2ccccc2C(F)(F)F)c(=O)c2nn(-c3ccccc3)c(C)c12,–,-20.3% (inactive)
OC(CNC1CCCCCC1)COc1cccc2ccccc12 (configuration not stated),1.88 µM (active),–

Compound,Potency,"activity change, negative = inhibition"
O=C(NC(=S)Nc1ccc2c(c1)OCCO2)c1ccccc1F,–,35% (inactive)
CCOC(=O)CC(=O)CSc1ccc2nnc(-c3ccccc3)n2n1,–,-4.34% (inactive)
COc1cccc(C(=O)N2CCC3(CC2)CCN(CCc2ccccc2)c2ccccc2O3)c1,–,-0.287% (inactive)
COc1ccccc1CNC[C@H]1O[C@H](Cc2cc(CN(C)Cc3ccccc3)on2)CC[C@@H]1O,2.99 µM (active),–
Cc1cccc2cc(CN(Cc3ccco3)C(c3nnnn3CCc3ccccc3)C(C)C)c(=O)[nH]c12 (configuration not stated),10.6 µM (active),–
CCN(Cc1ccccc1)C(=O)CCC[C@@H]1[C@H]2CCCN3CCC[C@@H](CN1C(=O)c1ccccc1)[C@@H]23,13.3 µM (active),–
OC[C@H]1CCN(Cc2ccc(-c3cccc(Cl)c3Cl)o2)C[C@@H]1O,–,-7.08% (inactive)
CCc1ccc(Oc2c(C(F)(F)F)oc3c(CN4CCN(C)CC4)c(O)ccc3c2=O)cc1,0.75 µM (active),–
COc1ccc2cc1Nc1ccc(cc1)C[C@H](NCc1ccc3c(c1)CCO3)C(=O)N(C)[C@H](C(=O)NCCC(C)C)C2,3.35 µM (active),–
O=C(Nc1ccc(Br)cc1F)c1cc(S(=O)(=O)NC2CCCC2)ccc1F,–,4.64% (inactive)
O=C(Nc1ccccc1OCc1cc(=O)n2ccccc2n1)Nc1ccccc1C(F)(F)F,–,64.6% (inactive)
O=C(NC1CC1)c1ccc(CSCc2cccc(F)c2)o1,8.41 µM (active),–
CC1(CNc2ccccc2)COc2ccc(C(=O)NCCc3ccccc3)cc2N1 (configuration not stated),–,-37.5% [at 43.1 µM] (inactive)
c1ccc(CCNc2ccnc3cc4ccccc4cc23)cc1,1.68 µM (active),–
CN1Cc2ccc(Nc3ccccc3)nc2C(C)(C(=O)NCc2ccc3c(c2)OCO3)C1 (configuration not stated),13.7 µM (active),–
CCOc1nc(N=C(N)N)nc2c(C)cccc12,10.6 µM (active),–
C/C=C/c1cc(CN2CCN(c3ccccc3)CC2)c(O)c(OC)c1,5.96 µM (active),–
Cn1nc(C(F)(F)F)c(-c2cccc(C(F)(F)F)c2)c1NC(=O)Nc1ccc(F)cc1,2.37 µM (active),–
O=C(C[C@@H]1CCNC[C@@H]1Cc1cc(CSc2ccccc2)on1)N1CCN(c2ccccc2)CC1,8.41 µM (active),–
O=C(Nc1ncccc1O)c1ccc(NS(=O)(=O)c2ccc3[nH]c(=O)[nH]c3c2)cc1,0.422 µM (active),–
COCCOC1CCOC2(CCN(C(=O)c3ccco3)CC2)C1 (configuration not stated),–,-41.3% (inactive)
COc1ccc(CCn2c(=N)c(C(=O)NCCN3CCOCC3)cc3c(=O)n4cccc(C)c4nc32)cc1OC,13.3 µM (active),–
O=C1NC2(CCN(C(=O)c3cccnc3)CC2)Oc2ccccc21,–,34.6% [at 43.1 µM] (inactive)
Cc1cccc(-c2cc(C3CCN(S(=O)(=O)c4cccc(C#N)c4)CC3)[nH]n2)c1,15 µM (active),–
CN(C)c1nc2c(c(=O)[nH]1)CCN(Cc1ccc(F)cc1Cl)CC2,10.6 µM (active),–

Compound,Potency,"activity change, negative = inhibition"
O=C(Nc1ccncc1)c1cc(-c2cccc(Br)c2)nc2ccccc12,13.3 µM (active),–
COc1ccc(-c2cc(N3CCN(C(=O)c4c[nH]c5ccccc45)CC3)n[nH]2)cc1,15 µM (active),–
O=C(c1cccc2[nH]ccc12)N1CCCC(n2cc(-c3nc(C4CC4)no3)nn2)C1 (configuration not stated),–,21.1% (inactive)
CCOc1ccc(-c2cc3c(=O)n(CCNC(=O)c4ccc(C#N)cc4)ccn3n2)cc1,–,-7.04% (inactive)
Cc1ccc2nc(-c3ccccc3O)c(Nc3ccccc3C)n2c1,2.37 µM (active),–
COc1cc(C(=O)OCC(=O)N2CCCCC2C)cc(NC(=O)c2cccs2)c1OC (configuration not stated),0.473 µM (active),–
O=C(OCc1ccccc1)N1CCC2(CC1)C(=NC1CCCCC1)NC(=O)N2c1cccnc1,–,2.65% (inactive)
C=CCO[C@@H]1CCN2C(=O)c3cc(-c4cc(Cl)ccc4OC)ccc3NC(=O)[C@H]12,–,-16.7% [at 43.1 µM] (inactive)
CCOc1cc(C2CC(=O)NC3=C2C(=O)C(C(=O)OC)C(C)C3)cc(Br)c1O (configuration not stated),6.68 µM (active),–
CCn1cc(C(=O)O)c(=O)c2cnc(N3CCN(C(=S)Nc4ccccc4)CC3)nc21,3.76 µM (active),–
CC1(C)C[C@H](NCc2ccc(CO)o2)[C@@]2(CCC(=O)NCCN3CCOCC3)CC[C@](C)(O)C[C@@H]12,–,4.43% (inactive)
Cc1nc2ccc(NC(=O)c3cc(S(=O)(=O)N(C)c4ccccc4)ccc3Cl)cc2s1,0.842 µM (active),–
CCc1cccc(-n2c(=O)c3cccnc3n2CC(=O)NCc2ccc(C)cc2)c1,1.68 µM (active),–
CCCC(=O)N1CCn2c(nnc2[C@@H]2C[C@@H](O)CN2Cc2ccccc2)C1,–,17.5% (inactive)
N#Cc1c2c(c(NCc3ccco3)n3c1nc1ccccc13)CCC2,2.37 µM (active),–
CC1(CNc2ccccc2)COc2ccc(C(=O)NCc3cccc(F)c3)cc2N1 (configuration not stated),–,-24.8% [at 43.1 µM] (inactive)
O=C(Nc1ccc(F)cc1)Nc1nnc(SCC(=O)N2CCCCC2)s1,–,-27.1% (inactive)
CCC(O)c1cc2n(n1)CCN(C(=O)CN1CCOc3ccccc3C1)C2 (configuration not stated),–,8.38% (inactive)
COc1cccc(NC(=O)c2ccc(NCCCN3CCC(C)CC3)c([N+](=O)[O-])c2)c1,7.5 µM (active),–
CCOC(=O)c1c(NC(=O)C[n+]2ccc(N(C)C)cc2)sc(C)c1C,1.33 µM (active),–
O=C(c1ccc(F)c(F)c1)N1CCC2(CC1)N(c1ccccc1)C(=O)CS2(=O)=O,–,8.69% (inactive)
CCn1cc(CN2CCN(C(=O)c3ccsc3)CC2)ccc1=O,–,38.8% (inactive)
